Reference: PubChem BioAssay AID504465 (National Center for Advancing Translational Sciences (NCATS), 2011)
Hit rate of the full screen: of about 2,100 compounds, about 210 (10%) were called active. About 53% were inconclusive and are not listed. The list shows a part of the results. Values without a mark were called inactive. Calls come from the whole dose curve; as a rule, active = well fitted inhibition curve with a large enough effect; inconclusive = small, poorly fitted or top-dose-only effect, or effect the other way; inactive = no such curve, though single readings can be large or run the other way.

test: IN Cell qHTS Assay for Inhibitors of the mTORC1 Signaling Pathway in MEF (Tsc2-/-, p53-/-) Cells: Sytravon; settings: phospho-rpS6 immunofluorescence, 24 h; series mostly up to 38.3 µM; activity, negative = inhibition: at the top concentration; note: nearly all actives have a fitted effect of over 60% in size
Summary of the method: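 Tsc2-/-, p53-/- MEFs (empty-vector) treated with compound 24 h at 37 degree Celsius, then fixed and stained for phospho-rpS6 Ser235/236 (Alexa-488) plus Hoechst. Reported as % positive cells, thresholds set against 7.5 nM rapamycin and DMSO wells.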
Potency is the fitted concentration of half-maximal effect.

SMILES | activity, negative = inhibition | Potency
COc1ccc(NC(=O)c2c(NCc3ccc(C)o3)sc3c2CCCCC3)c(OC)c1 | 0% | –
CCOc1ccccc1CNC(=O)CCc1cn(C)c2ccccc12 | 6.25% | –
COc1ccc(NC(=O)c2c(C)oc3ccc(O)c(CN4CCN(Cc5ccccc5)CC4)c23)cc1Cl | -18.9% | –
COc1ccccc1C(=O)Nc1nc2ccc(S(=O)(=O)N3CCCC3)cc2s1 | 7.56% | –
COc1ccc(Nc2cc(C(=O)NCCCN3CCN(c4ccc(OC)cc4)CC3)c3ccccc3n2)cc1 | 0% | –
O=C(Nc1cccs1)Nc1cc(C(F)(F)F)ccc1Cl | – | 9.27 µM (active)
c1ccc(CNc2ncnc3[nH]ncc23)cc1 | 6.25% | –
Cc1ccc(Cl)cc1-n1ncc2c(NC3CCCCCC3)ncnc21 | 6.25% | –
Cc1cc(N2CCN(C)CC2)nc2ccc(NC(=O)c3ccc(C(C)(C)C)cc3)cc12 | – | 1.85 µM (active)
Cc1cncn1CCc1nc2c3ccccc3nc(SCC(=O)Nc3ccccc3F)n2n1 | -18.2% | –
COC(=O)c1ccc(C2C=C(c3ccc(Cl)cc3)Nc3nc4ccccc4n32)cc1 (stereo not drawn) | 0% | –
Cc1ccc(CN2C(=O)C(=O)c3cc(Br)cc(C)c32)cc1 | – | 5.85 µM (active)
COc1ccccc1CNC(=O)c1ccc2c(c1)CCN2S(=O)(=O)c1ccccc1 | -26% | –
Cn1nnnc1SCCCNCc1cccc(OCc2ccccc2Cl)c1 | -25.9% | –
Cc1cccc(-n2cnc3cc(C(=O)NC4CCCCCC4)ccc32)c1 | -13.7% | –
Cc1nn(CCCC(=O)NCCc2ccc(Cl)cc2)c(=O)c2c1sc1ccccc12 | – | 11.7 µM (active)
CCc1nnc(NC(=O)c2nc(S(=O)(=O)Cc3cccc(C)c3)ncc2Cl)s1 | – | 9.27 µM (active)
O=S(=O)(c1ccc(Cl)cc1)c1nc(-c2ccco2)oc1SCc1ccccc1F | -30.3% | –
CCc1ccccc1NS(=O)(=O)c1ccc2[nH]cc(C(=O)NC3CCCC3)c(=O)c2c1 | 11.2% | –
CC(C)CS(=O)(=O)c1oc(-c2ccc(F)cc2)nc1S(=O)(=O)c1ccccc1 | – | 0.656 µM (active)
COc1ccc(C2=CC(c3ccc(F)cc3)n3ncc(C(=O)Nc4ccc(C)cc4)c3N2)cc1 (stereo not drawn) | -0.389% | –
CCN(CC)S(=O)(=O)c1ccc2c(c1)N(CC(=O)NCCCN1CCN(c3cc(C)ccc3C)CC1)C(=O)CO2 | 0% | –
COc1ccc(-c2nc(SCC(=O)NCc3ccccc3Cl)n[nH]2)cc1 | 5.77% | –
Cc1ccccc1CNCCCSc1nnnn1-c1ccccc1 | -12.6% | –

SMILES | activity, negative = inhibition | Potency
Cc1ccc(C)c(CN2CCC(CNC(=O)c3cc4ccc5cccnc5c4[nH]3)CC2)c1 | -15.8% | –
Cc1cccc(-n2nnnc2S(C)(=O)=O)c1 | – | 1.47 µM (active)
COc1ccc(NC(=O)CN2C(=O)C(=O)c3ccccc32)c(OC)c1 | -5% | –
COc1ccccc1Nc1c2c(nc3ccc(NC(=O)c4cccc(OC)c4OC)cc13)CCCC2 | – | 5.85 µM (active)
Cc1cccc(C(CC(=O)NCC2(c3ccccc3)CCCC2)c2ccccc2)c1O (stereo not drawn) | -74% | –
Cc1ccc2onc(CC(=O)Nc3cccc(C(F)(F)F)c3)c2c1 | -16.8% | –
CCOc1cc(C2C(C(=O)OC)=C(C)NC3=C2C(=O)c2ccccc23)cc(Br)c1OCC (stereo not drawn) | 24.9% | –
CCOC(=O)CSc1nc(-c2ccccc2)cc(C(F)(F)F)c1C#N | – | 9.27 µM (active)
COc1ccc(S(=O)(=O)N(Cc2nc(-c3cccc(C)c3)no2)C2CCCCC2)cc1 | -8.71% | –
CC1CCCCN1S(=O)(=O)c1ccc(C(=O)Nc2sc3c(c2C(N)=O)CC(C)(C)NC3(C)C)cc1 (stereo not drawn) | 6.25% | –
COc1ccc(CCNC(=O)CCn2c(=O)c3ccccc3n(Cc3ccccc3C)c2=O)cc1OC | 11.2% | –
COc1ccccc1NC(=O)c1c(NCc2ccc(C)o2)sc2c1CCCCC2 | 0% | –
COc1ccc(NC(=O)CCc2nc3c(C)nn(-c4ccc(C)cc4)c3n(C)c2=O)cc1 | -1.68% | –
CCN(CCCNC(=O)c1cc2c(=O)[nH]c3ccccc3c2s1)c1ccccc1 | -22.3% | –
COc1ccc2c(c1)c(=O)c(C(=O)c1ccc(C)cc1)cn2Cc1ccccc1F | -12.8% | –
COc1cc(NC(=O)c2cccc(F)c2)ccc1NC(=O)c1cc2ccccc2o1 | – | 16.5 µM (active)
COc1ccc(-c2cc(C(=O)Nc3cccc(O)c3)on2)cc1OC | -6.34% | –
CCN1CCc2c(sc(NC(=O)CSc3ccccc3)c2-c2nc3ccccc3s2)C1 | 0.735% | –
O=C(Cn1cc(S(=O)(=O)Cc2cccc(Cl)c2)c2ccccc21)Nc1ccccc1C(F)(F)F | -19.7% | –
COc1ccccc1CNS(=O)(=O)c1ccc(-c2cnc(C3CC3)o2)cc1 | -5.26% | –
COc1ccc(NC(=O)Cn2c(=O)n(CCCC(=O)NCc3ccccc3OC)c(=O)c3ccccc32)cc1Cl | 25.7% | –
Cc1cccc(NC(=O)CSc2nc3ccccc3c3nc(CCn4cncc4C)nn23)c1 | -11.5% | –
Cc1cccc(NC(c2ccccc2C)c2ccc3ccc(C)nc3c2O)n1 (stereo not drawn) | 4.5% | –
CC(C)c1cnc2c(c1SCC(=O)c1ccc(Cl)cc1)c(=O)n(C)c(=O)n2C | -16.7% | –

SMILES | activity, negative = inhibition | Potency
COc1ccc(OCc2nc3c4c(-c5ccccc5)c(-c5ccccc5)oc4ncn3n2)cc1 | – | 4.14 µM (active)
CC(=O)c1ccc(NC(=O)CC2Nc3cccc4cccc(c34)NC2=O)cc1 (stereo not drawn) | 19% | –
CCOC(=O)C1CCCN(C(=O)Cn2c(=O)cc(C)c3c(C)nn(C)c32)C1 (stereo not drawn) | -0.372% | –
O=C(NCCc1ccccc1)c1ccc(Cn2c(SCc3ccccc3)nc3cccnc32)cc1 | -23.6% | –
CCN(CC)CCCNc1cc(-c2ccccc2)nc(C)n1 | -25.1% | –
COC(=O)c1c(NC(=O)c2ccc(S(=O)(=O)N3CCC(C)CC3)cc2)sc2c1CCN(C)C2 | -13.9% | –
COc1ccc(NC(=O)c2ccco2)cc1NC(=O)COc1ccc(Cl)c(C)c1 | -24% | –
CCOC(=O)c1cc(-c2ccc(C)cc2)n(CC(=O)Nc2ccccc2F)c1C | – | 14.7 µM (active)
Cc1ccccc1-c1nc(SCC(=O)N(C)c2ccccc2)c2c(=O)n(C)c(=O)n(C)c2n1 | 9.38% | –
CC(C)c1ccc(C2CC(=O)Nc3cc4c(cc32)OCCO4)cc1 (stereo not drawn) | 28.6% | –
COc1ccc(C(=O)Nc2cc(-c3nc4ccccc4s3)ccc2OC)cc1 | -10.3% | –
CCOC(=O)c1c(C)[nH]c(CCC(=O)NCCCN2CCN(c3cc(C)ccc3C)CC2)c1C | – | 11.7 µM (active)
COc1ccc(NC(=O)c2c(C)oc3ccc(O)c(CN4CCCC(C)C4)c23)cc1 (stereo not drawn) | -13.9% | –
Cc1oc2ccc(O)c(CN3CCCCCC3)c2c1C(=O)Nc1cccc(Cl)c1C | -13.9% | –
Cc1ccc(S(=O)(=O)c2nc(S(=O)(=O)c3ccccc3)sc2NCCCOC(C)C)cc1 | -4.2% | –
CCOc1ccc(S(=O)(=O)N(C(=O)c2ccncc2)c2ccc3oc(C)c(C(=O)OC)c3c2)cc1 | – | 3.29 µM (active)
Cc1cccc(CN2C(=O)c3ccccc3Sc3ccc(C(=O)NC4CCCCC4)cc32)c1 | 6.25% | –
Cc1ccc(NC(=O)c2c(C)oc3ccc(O)c(CN4CCCCCC4)c23)cc1 | -9.84% | –
Cc1cccc(Nc2ncc(NC(=O)c3cccc(F)c3)c(Nc3cccc(C)c3)n2)c1 | -24.6% | –
CCCC(=O)Nc1cccc(-c2cn3c(C)csc3n2)c1 | -23.1% | –
COc1ccc(NC(=O)c2c(NCc3ccc(C)o3)sc3c2CCC(C)C3)cc1 (stereo not drawn) | 0% | –
COc1ccc(NC(=O)c2nc(S(=O)(=O)Cc3ccc(C)cc3)ncc2Cl)cc1 | – | 2.61 µM (active)
CCOC(=O)N1CCc2c(sc3c2C(=O)NC(c2cc(OC)c(OC)c(OC)c2)N3)C1 (stereo not drawn) | -16.6% | –
Cc1ccc(C)c(NC(=O)CSc2cn(CC(=O)N3CCCC3)c3ccccc23)c1 | -2.42% | –

SMILES | activity, negative = inhibition | Potency
C=CCc1ccc(OCc2ccc(C(=O)Nc3ccc(NC(C)=O)cc3)o2)c(OC)c1 | -24% | –
CCC1CCCCN1CCCNC(=O)c1ccc2c(c1)N(Cc1cccc(Cl)c1)C(=O)c1ccccc1S2(=O)=O (stereo not drawn) | 0% | –
CCc1ccc(NS(=O)(=O)c2ccc3[nH]c4c(c3c2)CCCCCC4)cc1 | -5.72% | –
Cc1nnc(N2CCCC(C(=O)Nc3cc(F)ccc3F)C2)c2nn(-c3ccccc3)c(C)c12 (stereo not drawn) | -20.1% | –
Cc1ccc(-n2ncc(C(=O)NCCCN3CCc4ccccc4C3)c2C2CCN(C(=O)OC(C)(C)C)CC2)cc1C | – | 20.7 µM (active)
CCc1ccc(NC(=O)C2CCC(CNS(=O)(=O)c3ccc4c(c3)CC(C)N4C(C)=O)CC2)cc1 (stereo not drawn) | 0.227% | –
Cc1ccc(C)c(N2CCN(C(=O)C3CCN(c4nc5ccc(C)cc5[nH]4)CC3)CC2)c1 | 0.961% | –
CCOc1ccc(-c2oc3ccccc3c(=O)c2O)cc1OCC | -100% | –
COc1cccc(-n2ccnc2SCC(=O)Nc2nc3ccc(C)cc3s2)c1 | -25% | –
Cc1c(C(=O)Nc2cccc(F)c2)oc2c1-c1nn(Cc3c(F)cccc3Cl)cc1CC2 | -85.4% | –
COc1ccc(NC(=O)CCS(=O)(=O)c2nc(-c3cccs3)cc(C(F)(F)F)n2)cc1OC | – | 16.5 µM (active)
CCC1=Nc2cc(C(=O)NC3CCCC3)ccc2Sc2ccc(Cl)cc21 | -14.2% | –
CC(C)N(C(=O)CSc1cn(CC(=O)N2CCCCCC2)c2ccccc12)C(C)C | -11.6% | –
CCCc1cc(=O)oc2cc(C)c3c(-c4ccccc4)c(C)oc3c12 | -1.83% | –
Cc1cccc(NC(=O)c2nc(S(C)(=O)=O)ncc2Cl)c1 | – | 2.61 µM (active)
COc1ccc(-n2nnnc2C2CCN(S(=O)(=O)c3cc(Cl)ccc3OC)CC2)cc1 | -13.3% | –
FC(F)(F)c1ccc(C2=Nc3ccccc3NC(c3cccs3)=N2)cc1 | -26.8% | –
CCn1c(CN2CCOCC2)nc2cc(NC(=O)c3ccccc3[N+](=O)[O-])ccc21 | 2.58% | –
CCOc1ccc(N(C(=O)Cn2nnc3ccccc32)C(C(=O)NCc2ccccc2)c2ccc(OC)cc2)cc1 (stereo not drawn) | -3.48% | –
O=S(=O)(NCC(c1ccco1)S(=O)(=O)c1ccccc1)c1cc(F)ccc1F (stereo not drawn) | -5.98% | –
CCc1cccc(NC(=O)c2ccc(CNS(=O)(=O)c3ccc4c(c3)C(C)(C)C(=O)N4C)cc2)c1 | -6.44% | –
